Measurements taken from the supplement of paper PMC12297408.
Where “and” joins values, the source holds several entries; their conditions need not be identical. Equal entries are not always repeated. Structures can show the parent of a compound that is named as a salt. Unmarked numbers belong to inactive results.

System: Plasmodium falciparum NF54/iGP1_RE9H ulg8 stage V gametocytes
Assay: gametocyte viability (luciferase signal relative to DMSO control) (% of DMSO control); higher = less gametocytocidal activity, active = 50 or less
Settings: exposure time: 72 h
In short: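 Gametocyte viability is reported relative to the average of DMSO vehicle wells on the same plate. The assay used day-12 stage V NF54/iGP1_RE9Hulg8 gametocytes at ~2.5% gametocytemia and 3% hematocrit, in 0.5% Albumax II medium, added to 96-well plates of compounds spotted in nanolitre volumes for final 10 µM or 1 µM, one well each. After 72 h at 37 °C, 90 µl was mixed with 10 µl D-luciferin (30 mg/ml), and luminescence was recorded with an IVIS Lumina II.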

SMILES | gametocyte viability (concentration: 1 µM) | gametocyte viability (concentration: 10 µM)
CO[C@H]1C[C@@H]2CC[C@@H](C)[C@@](O)(O2)C(=O)C(=O)N2CCCC[C@H]2C(=O)O[C@H]([C@H](C)C[C@@H]2CC[C@@H](O)[C@H](OC)C2)CC(=O)[C@H](C)/C=C(\C)[C@@H](O)[C@@H](OC)C(=O)[C@H](C)C[C@H](C)/C=C/C=C/C=C/1C [Rapamycin] | 97.3 | 97.3
O=C(NC1CCNCC1)c1n[nH]cc1NC(=O)c1c(Cl)cccc1Cl | 99.2 | 69.7
O=C(O)c1ccc2nc(-c3ccccc3)c(-c3ccccc3)nc2c1 | 98.6 | 95.2
Nc1nc(N)c2nc(-c3cccc(O)c3)c(-c3cccc(O)c3)nc2n1 | 110 | 109
CCC[C@H](NC(=O)/C(C#N)=C/c1cccc(Br)n1)c1ccccc1 | 114 | 106
CC(=O)c1c(C)c2cnc(Nc3ccc(N4CCNCC4)cn3)nc2n(C2CCCC2)c1=O | 98 | 103
C=CC(=O)Nc1cc2c(Nc3ccc(F)c(Cl)c3)ncnc2cc1OCCCN1CCOCC1 [CI-1033 (Canertinib)] | 97.8 | 100
CNC(=O)c1cc(Oc2ccc(NC(=O)Nc3cc(C(C)(C)C)nn3-c3ccc4ncccc4c3)c(F)c2)ccn1 [DCC-2036 (Rebastinib)] | 103 | 107
CO[C@@H]1[C@H](N(C)C(=O)c2ccccc2)C[C@H]2O[C@]1(C)n1c3ccccc3c3c4c(c5c6ccccc6n2c5c31)C(=O)NC4 | 91.1 | 95.9
NCCNS(=O)(=O)c1cccc2cnccc12 | 105 | 107
N#CC(C#N)=C(N)/C(C#N)=C/c1cc(O)c(O)c(O)c1 | 110 | 113
Cc1c(CN2CCN(C(=O)[C@H](C)O)CC2)sc2c(N3CCOCC3)nc(-c3cnc(N)nc3)nc12 | 106 | 109
CN([C@@H](Cc1ccc(OS(=O)(=O)c2cccc3cnccc23)cc1)C(=O)N1CCN(c2ccccc2)CC1)S(=O)(=O)c1cccc2cnccc12 | 93.8 | 81.8
COc1cc2c(Nc3ccc(NC(=O)c4ccccc4)cc3)ncnc2cc1OCCCN1CCOCC1 | 92.3 | 92.5
CC[C@H](CO)Nc1nc(NCc2ccccc2)c2ncn(C(C)C)c2n1 [Roscovitine] | 107 | 105
Nc1ncnc2c1c(I)cn2[C@@H]1O[C@H](CO)[C@@H](O)[C@H]1O [5-Iodotubericidin] | 103 | 113
O=C(Cc1ccc(-c2ccc(OCCN3CCOCC3)cc2)cn1)NCc1ccccc1 | 99.7 | 113
COC(=O)c1ccc2c(C(=Nc3ccc(N(C)C(=O)CN4CCN(C)CC4)cc3)c3ccccc3)c(O)[nH]c2c1 [BIBF1120 (Vargatef)] | 96 | 108
Cn1cnc2nc(NCCO)nc(NCc3ccccc3)c21 [Iso-olomoucine] | 95 | 102
COc1cc2nccc(Oc3ccc(NC(=O)Nc4ccc(F)cc4F)c(F)c3)c2cc1OC | 94.9 | 85
CS(=O)(=O)N1CCN(Cc2cc3nc(-c4cccc5[nH]ncc45)nc(N4CCOCC4)c3s2)CC1 | 97.2 | 108
NC(=O)c1ccc(-c2nc(-c3ccccn3)c(-c3ccc4c(c3)OCO4)[nH]2)cc1 | 101 | 125
COc1cc(N2CCC(N3CCN(C)CC3)CC2)ccc1Nc1ncc(Cl)c(Nc2ccccc2S(=O)(=O)C(C)C)n1 | 73.9 | 41.9 (active)
N=C(N)NC(=N)NCCc1ccccc1 [Phenformin hydrochloride] | 99.9 | 111
CN1CC[C@H](c2c(O)cc(O)c3c(=O)cc(-c4ccccc4Cl)oc23)[C@H](O)C1 [Flavopiridol hydrochloride] | 106 | 111

SMILES | gametocyte viability (concentration: 1 µM) | gametocyte viability (concentration: 10 µM)
CNC(=O)c1ccc(C)c(-n2c(C)cc(OCc3ccc(F)cc3F)c(Br)c2=O)c1 | 100 | 108
CCCCCCCCCCCCCCCC(=O)OC(CC(=O)[O-])C[N+](C)(C)C (racemic) [Palmitoyl-DL-carnitine] | 100 | 108
Cc1[nH]nc2ccc(-c3cncc(OC[C@@H](N)Cc4ccccc4)c3)cc12 | 101 | 104
CCN1CCN(Cc2ccc(-c3cc4c(N[C@H](C)c5ccccc5)ncnc4[nH]3)cc2)CC1 | 96.1 | 52.6
O=C1NC(=O)/C(=C\c2ccc3nccnc3c2)S1 | 94.4 | 101
COc1ccc(S(=O)(=O)N(C(C)=O)c2ccccc2/C=C/c2cc[n+]([O-])cc2)cc1 | 98 | 112
O=c1c(O)c(-c2ccc(O)c(O)c2)oc2cc(O)cc(O)c12 [Quercetin (Sophoretin)] | 105 | 108
O=C1Nc2ccc(I)cc2/C1=C/c1cc(Br)c(O)c(Br)c1 | 92.1 | 90.5
CC(C)n1cnc2c(NCc3ccccc3)nc(NCCO)nc21 [N9-isopropyl-olomoucine] | 92.7 | 91
CC1(C)CNc2cc(NC(=O)c3cccnc3NCc3ccncc3)ccc21 [Motesanib Diphosphate] | 97 | 97.4
CO[C@@H](C(=O)N1Cc2[nH]nc(NC(=O)c3ccc(N4CCN(C)CC4)cc3)c2C1)c1ccccc1 | 89.5 | 71.6
CCN(CC)CCNC(=O)c1c(C)[nH]c(/C=C2\C(=O)Nc3ccc(F)cc32)c1C [Sunitinib Malate (Sutent)] | 102 | 80.7
NC(N)=NCCNS(=O)(=O)c1cccc2cnccc12 | 107 | 107
CC[C@@H]1C(=O)N(C)c2cnc(Nc3ccc(C(=O)NC4CCN(C)CC4)cc3OC)nc2N1C1CCCC1 | 80.6 | 63.5
N#C/C(=C\c1ccc(O)c(O)c1)C(N)=O | 93.5 | 98
CCOc1cc2ncc(C#N)c(Nc3ccc(F)c(Cl)c3)c2cc1NC(=O)/C=C/CN(C)C [Pelitinib (EKB-569)] | 85.3 | 99.8
COc1cc(Nc2ncc(F)c(Nc3ccc4c(n3)NC(=O)C(C)(C)O4)n2)cc(OC)c1OC | 99.8 | 104
N#C/C(=C\c1ccc(O)c(O)c1)C(=O)NCc1ccccc1 | 98.4 | 95.8
COc1cc2ncc(-c3ccccc3)nc2cc1OC | 99.5 | 91.9
Cn1c(Nc2ccc(C(F)(F)F)cc2)nc2cc(Oc3ccnc(-c4ncc(C(F)(F)F)[nH]4)c3)ccc21 | 103 | 104
C[C@@H]1CN(CC(=O)Nc2ccc3c(c2)Cc2cccc(-c4cc(=O)cc(N5CCOCC5)o4)c2S3)C[C@H](C)O1 | 86 | 68
CC[C@H](Nc1ncnc2[nH]cnc12)c1nc2cccc(F)c2c(=O)n1-c1ccccc1 | 95.1 | 95.9
c1ccc2c(-c3cnn4cc(-c5ccc(N6CCNCC6)cc5)cnc34)ccnc2c1 | 106 | 73.3
COc1cc2nccc(Oc3ccc(NC(=O)Nc4cc(C)on4)c(Cl)c3)c2cc1OC [Tivozanib (AV-951)] | 94 | 99.8
O=C1c2ccccc2-c2n[nH]c3cccc1c23 | 95.3 and 98.9 | 90.5 and 106
